Structures can show the parent of a compound that is named as a salt. ± gives the standard deviation of the averaged measurements.
Tests used:
Assay in all cases: growth (OD600 after 10 h); higher = more growth (less inhibition)
[1] = test system: E. coli TESEC Alr+ wild-type control; settings: compound 0.1 mM; raw OD600 reference: median of DMSO wells 0.241, cell-free background 0.041
Procedure: (§1)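 TESEC Mtb Alr E. coli, or the Alr+ wild-type control, in 384-well plates with Prestwick library compounds at 0.1 mM and 1% DMSO, across arabinose induction levels of 1E3 to 1E7 nM. Growth is read as OD600 after 10 h at 37 °C in triplicate biological replicates.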

[2] = test system: E. coli TESEC Mtb Alr; settings: compound 0.1 mM
Procedure: as §1

[3] = test system: E. coli TESEC Mtb Asd; settings: compound 0.1 mM
Procedure: (§2)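 TESEC E. coli strains in which the native enzyme is deleted and replaced by arabinose-inducible Mtb Asd, DapB, CysH or TrpD, each grown in its selective medium. Strains were screened against the Prestwick library at 0.1 mM and 1% DMSO in 384-well format at low and high arabinose induction. Growth is read as OD600 after 10 h in triplicate.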

[4] = test system: E. coli TESEC Mtb DapB; settings: compound 0.1 mM
Procedure: as §2

[5] = test system: E. coli TESEC Mtb Alr; settings: compound 0.1 mM; remark: listed apart in the source
Procedure: (§3)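 TESEC Mtb Alr E. coli (ΔaraC ΔtolC ΔentC Δalr ΔdadX, arabinose-inducible Mtb Alr) or the Alr+ wild-type control strain, grown in defined M9-fructose medium without D-alanine in 96-well plates with Prestwick library compounds at 0.1 mM and 1% DMSO. Low Alr induction is 0.1 µM arabinose and high induction is 10 mM arabinose.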

[6] = test system: E. coli TESEC Alr+ wild-type control; settings: compound 0.1 mM; raw OD600 reference: median of DMSO wells 0.49, cell-free background 0.052
Procedure: as §3

[7] = arabinose 1000 nM, raw OD600 reference: median of DMSO wells 0.294, cell-free background 0.041
[8] = arabinose 10000 nM, raw OD600 reference: median of DMSO wells 0.264, cell-free background 0.041
[9] = arabinose 100000 nM, raw OD600 reference: median of DMSO wells 0.201, cell-free background 0.041
[10] = arabinose 1000000 nM, raw OD600 reference: median of DMSO wells 0.193, cell-free background 0.041
[11] = arabinose 10000000 nM, raw OD600 reference: median of DMSO wells 0.146, cell-free background 0.041
[12] = arabinose induction (level): High, raw OD600 reference: median of DMSO wells 0.331, cell-free background 0.041
[13] = arabinose induction (level): Low, raw OD600 reference: median of DMSO wells 0.417, cell-free background 0.041
[14] = arabinose induction (level): High, raw OD600 reference: median of DMSO wells […], cell-free background 0.041
[15] = arabinose induction (level): Low, raw OD600 reference: median of DMSO wells 0.227, cell-free background 0.041
[16] = arabinose 100 nM, raw OD600 reference: median of DMSO wells 0.413, cell-free background 0.052
[17] = arabinose 10000000 nM, raw OD600 reference: median of DMSO wells […], cell-free background 0.052

SMILES | growth [1] | growth [2, 7] | growth [2, 8] | growth [2, 9] | growth [2, 10] | growth [2, 11] | growth [3, 12] | growth [3, 13] | growth [4, 14] | growth [4, 15] | growth [5, 16] | growth [5, 17] | growth [6]
C[C@H](CS)C(=O)N1CCC[C@H]1C(=O)O [Captopril] | 0.259 ± 0.003 | 0.291 ± 0.019 | 0.253 ± 0.012 | 0.198 ± 0.027 | 0.176 ± 0.0095 | 0.148 ± 0.011 | 0.358 ± 0.044 | 0.399 ± 0.027 | 0.187 ± 0.019 | 0.21 ± 0.027 | 0.41 ± 0.0091 | 0.382 ± 0.021 | –
Cc1cccc(Nc2ccncc2S(=O)(=O)NC(=O)NC(C)C)c1 [Torsemide] | 0.222 ± 0.005 | 0.29 ± 0.012 | 0.257 ± 0.019 | 0.168 ± 0.012 | 0.17 ± 0.0046 | 0.16 ± 0.0021 | 0.228 ± 0.029 | 0.353 ± 0.095 | 0.197 ± 0.021 | 0.26 ± 0.019 | 0.403 ± 0.016 | 0.326 ± 0.025 | –
O=C(N[C@H](CO)[C@H](O)c1ccc([N+](=O)[O-])cc1)C(Cl)Cl [Chloramphenicol] | 0.0406 ± 0.00026 | 0.03953 ± 0.00031 | 0.0391 ± 0.00017 | 0.0408 ± 0.00053 | 0.03907 ± 0.00015 | 0.0407 ± 0.00064 | 0.0519 ± 0.00067 | 0.0522 ± 0.0019 | 0.0496 ± 0.00061 | 0.0578 ± 0.015 | 0.0561 ± 0.0036 | 0.0533 ± 0.003 | –
C=C(CC)C(=O)c1ccc(OCC(=O)O)c(Cl)c1Cl [Ethacrynic acid] | 0.0566 ± 0.0011 | 0.242 ± 0.01 | 0.244 ± 0.0042 | 0.2 ± 0.005 | 0.171 ± 0.0037 | 0.144 ± 0.0087 | 0.171 ± 0.057 | 0.19 ± 0.074 | 0.18 ± 0.0058 | 0.181 ± 0.022 | 0.376 ± 0.0052 | 0.374 ± 0.017 | 0.374 ± 0.014
Nc1ccn([C@@H]2O[C@H](CO)[C@@H](O)[C@@H]2O)c(=O)n1 [Cytarabine] | 0.24 ± 0.0059 | 0.307 ± 0.0036 | 0.247 ± 0.0079 | 0.214 ± 0.025 | 0.1685 ± 0.00085 | 0.171 ± 0.002 | 0.309 ± 0.032 | 0.305 ± 0.02 | 0.224 ± 0.024 | 0.229 ± 0.026 | 0.406 ± 0.0096 | 0.31 ± 0.0066 | 0.552 ± 0.051
Nc1cc(C(Cl)=C(Cl)Cl)c(S(N)(=O)=O)cc1S(N)(=O)=O [Clorsulon] | 0.224 ± 0.0038 | 0.278 ± 0.0056 | 0.269 ± 0.0061 | 0.214 ± 0.029 | 0.179 ± 0.0043 | 0.15 ± 0.0072 | 0.283 ± 0.025 | 0.3101 ± 0.0016 | 0.216 ± 0.014 | 0.248 ± 0.016 | 0.414 ± 0.011 | 0.335 ± 0.025 | –
CCN(CCCc1ccccc1)CCCc1ccccc1 [Alverine citrate salt] | 0.205 ± 0.011 | 0.221 ± 0.013 | 0.286 ± 0.0067 | 0.177 ± 0.0094 | 0.1472 ± 0.00053 | 0.156 ± 0.011 | 0.211 ± 0.032 | 0.4 ± 0.074 | 0.153 ± 0.0058 | 0.205 ± 0.054 | 0.418 ± 0.0047 | 0.328 ± 0.0065 | –
Nc1nc(=S)c2ncn([C@@H]3O[C@H](CO)[C@@H](O)[C@H]3O)c2[nH]1 [Thioguanosine] | 0.0575 ± 0.0014 | 0.0503 ± 0.0022 | 0.0465 ± 0.00055 | 0.0493 ± 0.00055 | 0.0474 ± 0.00055 | 0.05337 ± 0.00021 | 0.209 ± 0.0071 | 0.127 ± 0.014 | 0.174 ± 0.011 | 0.115 ± 0.032 | 0.225 ± 0.028 | 0.0964 ± 0.0089 | 0.349 ± 0.02
COc1cccc2c1C(=O)c1c(O)c3c(c(O)c1C2=O)C[C@@](O)(C(=O)CO)C[C@@H]3O[C@H]1C[C@H](N)[C@H](O)[C@H](C)O1 [Doxorubicin hydrochloride] | 0.0471 ± 0.00081 | 0.0479 ± 0.0023 | 0.047 ± 0.002 | 0.0467 ± 0.00066 | 0.04497 ± 0.00012 | 0.0474 ± 0.0025 | 0.0664 ± 0.0059 | 0.0616 ± 0.0028 | 0.0535 ± 0.00072 | 0.0539 ± 0.001 | 0.0599 ± 0.0035 | 0.0585 ± 0.00087 | –
CCCOc1ccc2[nH]c(NC(=O)OC)nc2c1 [Oxibendazol] | 0.264 ± 0.025 | 0.309 ± 0.021 | 0.269 ± 0.0059 | 0.213 ± 0.028 | 0.183 ± 0.0022 | 0.151 ± 0.0057 | 0.353 ± 0.1 | 0.425 ± 0.048 | 0.191 ± 0.013 | 0.219 ± 0.027 | 0.409 ± 0.0096 | 0.345 ± 0.039 | 0.518 ± 0.085
CC(=O)CC(c1ccc([N+](=O)[O-])cc1)c1c(O)c2ccccc2oc1=O (stereo unspecified) [Acenocoumarol] | 0.244 ± 0.0011 | 0.298 ± 0.0045 | 0.2588 ± 0.0011 | 0.175 ± 0.0092 | 0.1675 ± 0.0012 | 0.139 ± 0.0017 | 0.26 ± 0.023 | 0.293 ± 0.051 | 0.175 ± 0.015 | 0.189 ± 0.0085 | 0.395 ± 0.011 | 0.323 ± 0.024 | 0.503 ± 0.0074
Cc1c(C)c2c(c(C)c1O)CCC(C)(C(=O)O)O2 (stereo unspecified) [Trolox] | 0.247 ± 0.0084 | 0.295 ± 0.0077 | 0.255 ± 0.0029 | 0.209 ± 0.031 | 0.1784 ± 0.0016 | 0.143 ± 0.0045 | 0.272 ± 0.097 | 0.32 ± 0.15 | 0.242 ± 0.0084 | 0.222 ± 0.021 | 0.405 ± 0.0096 | 0.316 ± 0.024 | 0.579 ± 0.053
CN(C)CCC(c1ccccc1)c1ccccn1 (stereo unspecified) [Pheniramine maleate] | 0.241 ± 0.014 | 0.289 ± 0.0087 | 0.242 ± 0.0091 | 0.191 ± 0.0028 | 0.162 ± 0.0033 | 0.14 ± 0.0047 | 0.248 ± 0.064 | 0.408 ± 0.014 | 0.201 ± 0.022 | 0.213 ± 0.019 | 0.41 ± 0.006 | 0.345 ± 0.015 | 0.455 ± 0.059
NC(Cc1cc(I)c(Oc2cc(I)c(O)c(I)c2)c(I)c1)C(=O)O (stereo unspecified) [Thyroxine (L)] | 0.169 ± 0.0037 | 0.2363 ± 0.0021 | 0.284 ± 0.006 | 0.196 ± 0.021 | 0.154 ± 0.0089 | 0.185 ± 0.0093 | 0.354 ± 0.0042 | 0.292 ± 0.042 | 0.206 ± 0.008 | 0.243 ± 0.013 | 0.369 ± 0.034 | 0.359 ± 0.019 | 0.469 ± 0.018
CN1CCC(=C2c3ccccc3Sc3ccccc32)CC1 [Pimethixene maleate] | 0.0726 ± 0.0016 | 0.0585 ± 0.013 | 0.0419 ± 0.00051 | 0.0556 ± 0.0055 | 0.0414 ± 0.00026 | 0.05003 ± 0.00025 | 0.118 ± 0.028 | 0.161 ± 0.0073 | 0.15 ± 0.011 | 0.223 ± 0.069 | 0.362 ± 0.078 | 0.0659 ± 0.0097 | –
CN1CCN2c3ccccc3Cc3ccccc3C2C1 (stereo unspecified) [Mianserine hydrochloride] | 0.179 ± 0.0089 | 0.198 ± 0.013 | 0.283 ± 0.017 | 0.211 ± 0.014 | 0.142 ± 0.011 | 0.17 ± 0.0078 | 0.222 ± 0.042 | 0.303 ± 0.04 | 0.189 ± 0.0025 | 0.243 ± 0.03 | 0.424 ± 0.0035 | 0.318 ± 0.015 | 0.4446 ± 0.0027

From the supplement of paper PMC9262897, “Low-cost anti-mycobacterial drug discovery using engineered E. coli” (Nature Communications, 2022)
